Assay results as given in PubChem BioAssay AID652065 (The Scripps Research Institute Molecular Screening Center, 2013).
Screen size: about 4,300 compounds; about 3,000 (70%) were called active.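 Rule for the calls: active = inhibition above a per-plate cutoff, the mean inhibition of sample wells plus 3 SD (cut at about 35% in these data); inactive = the rest.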 The set was probably picked from earlier hits. Not all results are given here.

test: small molecules binding CAG repeat RNA – biochemical, fluorescence, confirmation (AID 652065); settings: r(CAG) RNA repeat, TO-PRO-1 dye displacement fluorescence; at 3 µM; active compounds read high;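 note: loss of TO-PRO-1 fluorescence as compound displaces dye from 1x1 AA loop RNA; 0% = DMSO only wells and 100% = 100 µM mitoxantrone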

inhibition, active:
Cc1ccc(-c2nn(-c3ccccc3)cc2/C=C2\SC(=S)N(CCCCCC(=O)O)C2=O)o1 56%
Cc1cc(NS(=O)(=O)c2ccc(NC(=O)CSc3nnc(SCc4ccc(F)cc4)s3)cc2)nc(C)n1 45%
COc1cc2ccccc2cc1C(=O)Nc1ccc(S(=O)(=O)Nc2cc(C)on2)cc1 58.8%
CCCCC[C@@H]1C=C(C(=O)O)[C@H](c2ccc(C#N)cc2)N1S(=O)(=O)c1ccc(C)cc1 55.7%
Cc1ccc(Cn2c(SCC(=O)N/N=C/c3ccccc3OCC(=O)O)nc3ccccc32)cc1 65.5%
O=C(Nc1nc(-c2ccco2)c(-c2ccco2)s1)c1ccco1 34.7%
CC(C(=O)Nc1ccc(O)c(C(=O)O)c1)N1C(=O)/C(=C/c2cccs2)SC1=S (stereo not drawn) 75.9%
CC(C)(C)C1C/C(=C/c2ccco2)C(=O)/C(=C/c2ccco2)C1 (stereo not drawn) 44.2%
Cc1ccc(S(=O)(=O)N2[C@@H](c3cccc4ccccc34)C(C(=O)O)=C[C@H]2C(C)(C)C)cc1 50.3%
COC(=O)c1ccc(COc2ccc(/C=C/C(=O)c3ccc(OC)c(CSCC(=O)O)c3)cc2OC)cc1 66.9%
COc1cccc(-c2coc3cc4oc(=O)c(CC(=O)O)c(C)c4cc23)c1 42.7%
CC1(C(=O)NS(=O)(=O)c2ccc3ccccc3c2)CCN1C(=O)C1(c2ccc(Cl)cc2)CCC1 (stereo not drawn) 72%
Cc1noc(NS(=O)(=O)c2ccc(NC(=O)c3oc4ccc(F)cc4c3C)cc2)c1C 71.9%
CC1(C(=O)NS(=O)(=O)Cc2cccc(Cl)c2)CCN1C(=O)Cc1ccc(Cl)cc1Cl (stereo not drawn) 78.9%
COc1cc(OC)c(S(=O)(=O)Nc2ccccc2C(=O)O)cc1S(=O)(=O)Nc1ccccc1C(=O)O 39.9%
Cc1ccc(-n2c(SCC(=O)Nc3ccc(S(=O)(=O)Nc4nccs4)cc3)nnc2-c2ccccn2)cc1 60.6%
Clc1ccccc1CSc1nnc(-c2ccco2)c(-c2ccco2)n1 59.9%
Cc1ccc(CSc2nc(-c3ccccc3)c(C#N)c(=O)[nH]2)cc1 66.6%
Cc1ccc(C(=O)/C=C/Nc2ccc(S(=O)(=O)Nc3onc(C)c3C)cc2)cc1 62.5%
N#Cc1c(-c2ccccc2)cc(-c2ccccc2)nc1SCC(=O)O 44.6%
Cc1ccc(NC(=O)CC2S/C(=N/N=C3\CCCc4ccccc43)NC2=O)cc1 (stereo not drawn) 54.7%
O=C1Oc2ccccc2C(=O)/C1=C/c1ccccc1O 39%
CCOc1cc(/C=C(\C#N)c2nc(-c3cccs3)c(NC(C)=O)s2)ccc1O 40.4%
COc1ccc(S(=O)(=O)/N=C2\C=C(NS(=O)(=O)c3ccccc3)C(=O)c3ccccc32)cc1 85%
O=C(Nc1ccccc1)Nc1nnc(COc2ccccc2F)s1 42.2%
COc1ccc(C(=O)Nc2cccc(/C=C(/CCC(=O)O)c3nc4ccccc4s3)c2)cc1 72.8%
Cc1cc(N2C(=O)C(O)=C(C(=O)c3ccc(C)o3)C2c2ccc(OCc3ccccc3)cc2)no1 (stereo not drawn) 64.8%
CCc1nnc(NS(=O)(=O)c2ccc(NC(=S)NC(=O)c3cccs3)cc2)s1 46.7%
COc1ccc(NS(=O)(=O)c2cc(C(=O)Nc3ccccc3C(=O)O)ccc2C)cc1 52%
O=C(Nc1ccc2c(c1)CCC2)c1cccc(S(=O)(=O)Nc2ccccc2Cl)c1 40%
O=C(O)c1cccc(NC(=O)c2cc(-c3cccc(Cl)c3)nc3ccccc23)c1 46.1%
N#Cc1ccccc1CN1C(=O)S/C(=C/c2cccn2-c2cccc(C(=O)O)c2)C1=O 63.3%
CCCc1ccc(OCC(=O)NNC(=S)NC(=O)c2ccco2)cc1 56.7%
CC1CCCCN1S(=O)(=O)c1ccc(C(=O)Nc2nnc(-c3cccs3)o2)cc1 (stereo not drawn) 40.6%
Cc1ccccc1-c1ccc2c(c1)O[C@@H](CN(C)Cc1ccc(C(=O)O)cc1)[C@@H](C)CN([C@H](C)CO)S2(=O)=O 58.3%
Cc1ccc(-c2csc(C(C#N)=C(O)CN3CCN(C(=O)c4ccco4)CC3)n2)cc1 60.2%
Cc1c(C)c2c(OCC(=O)N[C@@H](C(=O)O)c3ccccc3)cc3c(c2oc1=O)CCC(C)(C)O3 46.1%
Cc1ccc(N=C2NC(=O)/C(=C/C=C/c3ccco3)S2)cc1C 48.9%
C=C1c2c(Cl)ccc(O)c2C(O)=C2C(=O)[C@]3(O)C(O)=C(C(N)=O)C(=O)[C@@H](N(C)C)[C@@H]3[C@@H](O)C12 (stereo partly drawn) 70.9%
CCOC(=O)c1cc2cc(-c3c(C(=O)OCC)oc4cc(O)cc(O)c4c3=O)ccc2o1 40.4%
O=C(O)c1ccc(NN=CC2=C(N3CCOCC3)/C(=C/c3ccccc3)CC2)cc1 70.3%
CCOc1cc(C)ccc1OCc1nnc(SCC(=O)Nc2cccc(C(=O)O)c2)n1-c1ccccc1 41.2%
COc1ccc2[nH]c3c(C)c4cc[n+](C)cc4c(C)c3c2c1 47.5%
COc1ccc(C(CNC(=O)c2cccc(S(=O)(=O)Nc3ccccc3Cl)c2)N2CCOCC2)cc1 (stereo not drawn) 63.9%
Cc1nnc(SC(C(=O)Nc2cc(Cl)cc(Cl)c2)c2ccccc2)[nH]c1=O (stereo not drawn) 64.1%
CCN(CC)C(=O)CSC(Nc1cccc(F)c1)=C(C#N)C#N 38.4%
Cc1ccccc1S(=O)(=O)N1[C@@H](c2cccc(Cl)c2)C(C(=O)O)=CC[C@H]1c1ccc(Cl)cc1 83.1%
Cc1cc(OC(C)C(=O)Nc2ccc(S(=O)(=O)Nc3onc(C)c3C)cc2)cc(C)c1Cl (stereo not drawn) 62.4%
CC(C)c1ccc(Nc2nnc(SCC(=O)c3nnc(-c4ccccc4)o3)s2)cc1 56.2%
CSc1nnc(NC(=O)c2nc(S(=O)(=O)Cc3ccc(C)cc3)ncc2Cl)s1 37.4%
CCOC(=O)c1ccccc1N1C(=O)C2Sc3[nH]c(=O)sc3C(/C=C/c3ccccc3)C2C1=O (stereo not drawn) 46.1%
N#Cc1c(-c2ccccc2)nc(SCc2cccc(C(F)(F)F)c2)[nH]c1=O 80.3%
COC(=O)c1c(NC(=O)C2CC(C)=C(C)CC2C(=O)O)sc2c1CCCCC2 (stereo not drawn) 66.4%
Cc1cc(/C=N/Nc2ccc([N+](=O)[O-])cn2)c(C)n1-c1cccc(C(=O)O)c1 35%
N#Cc1c(NC(=O)C2CC(Cl)=CCC2C(=O)O)sc2c1CCCCC2 (stereo not drawn) 38%
COc1ccc(Br)cc1/C=N/Nc1ccc(S(=O)(=O)Nc2ccccc2C(=O)O)cc1[N+](=O)[O-] 93.4%
Cc1ccc(NC(=O)CSc2nc(CSc3ccc(C)cc3)cc(=O)[nH]2)cc1 53.5%
COc1ccccc1/C=C/C=N/n1c(-c2ccc(Cl)cc2Cl)n[nH]c1=S 42.1%

inhibition, inactive:
CC(=O)Nc1ccc(C(=O)Nc2nc(-c3cc(C)n(Cc4ccccc4)c3C)cs2)cc1 20.6%
COc1ccc(S(=O)(=O)NCCc2c[nH]c3ccccc23)cc1OC 0.91%
CCn1cc(C(=O)NCC2COc3ccccc3O2)c2cc(OC)c(OC)cc2c1=O (stereo not drawn) 3.06%
O=c1oc(-c2ccccc2NS(=O)(=O)c2ccc(Cl)cc2)nc2ccccc12 17.2%
Cc1ccccc1OCC(=O)Nc1nnc(S(=O)(=O)N2CCCC2)s1 33.1%
COc1ccc(-c2nc3ccc(Br)cn3c2Cc2ccc(C)cc2)cc1OC 9.11%
NC(c1csc(NC(=O)Nc2cccc(C(F)(F)F)c2)n1)C1CCCCC1 (stereo not drawn) 24.4%
COc1ccc(S(=O)(=O)NC(=O)C2(C)CCN2C(=O)c2ccccc2CCc2ccccc2)cc1 (stereo not drawn) 34%
COc1ccc(C(N)c2csc(NC(=O)Nc3cccc(C(F)(F)F)c3)n2)cc1 (stereo not drawn) 25.6%
COc1cc(C2CC(=O)N3CN(Cc4ccccc4)CSC3=C2C#N)ccc1OCc1ccccc1 (stereo not drawn) 25.8%
Cc1cc2nc(-c3ccco3)c(Cc3cccc(F)c3)n2c(C)c1Br 30.1%
COc1cc(/C=C2/C(=O)NN(c3cccc(Cl)c3)C2=O)cc(Br)c1O 24.5%
O=C(Nc1cccc(Cl)c1)Nc1ccccc1NS(=O)(=O)c1cccs1 34.4%
O=C(Nc1cccc(F)c1)c1cc(-c2ccco2)nc2ccccc12 4.09%
Cc1cccc(C)c1NC(=O)C(c1ccc(C(F)(F)F)cc1)n1c(=O)c(-c2ccco2)nc2ccccc21 (stereo not drawn) 26.2%
CCOC(=O)c1csc(NC(=O)Nc2cccc(OC)c2)n1 29.9%
CCc1ccc(OC(C)C(=O)Nc2ccc(S(=O)(=O)Nc3cc(C)on3)cc2)cc1 (stereo not drawn) 26.1%
COc1ccc(Cl)cc1-n1c(=S)sc2c(=O)n(-c3ccc(F)cc3)c(SCC(=O)O)nc21 28.9%
CCn1c(SCC(=O)Nc2ccc(S(=O)(=O)Nc3onc(C)c3C)cc2)nnc1-c1ccccc1 22%
Cc1cc(C)cc(Oc2c(C(F)(F)F)oc3cc(OCC(=O)O)ccc3c2=O)c1 27.1%
CC1(C(=O)NS(=O)(=O)c2ccccc2)CCN1C(=O)Cc1ccc(-c2ccccc2)cc1 (stereo not drawn) 34.1%
O=C1c2cccc3cccc(c23)C(=O)N1CCCCCc1n[nH]c(=S)o1 26.9%
COc1ccc(OC)c(NC(=O)CSc2nc(-c3ccccc3)cc(=O)[nH]2)c1 24.5%
Cc1ccc(S(=O)(=O)NCCC(c2ccccc2)c2ccccc2)cc1C(=O)O 28%
CN1CCN(S(=O)(=O)c2cccc(C(=O)Nc3sccc3C#N)c2)CC1 24.8%
